Screens: PubChem, National Center for Advancing Translational Sciences (NCATS)
Shown are actives, neighbours in structure and some others; about 7.9% of the full set was active somewhere.
HT1080-NT tox: kills 2HG-producing HT-1080-NT fibrosarcoma cells; HT-1080-NT fibrosarcoma viability, CellTiter-Glo ATP luminescence, 48 h; Potency, µM (doses to about 46.1 µM), for inactives: at the top dose activity, negative = less viability, actives largely listed as cytotoxic; actives 1.6% (n = 360,000); AID 686970;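 further: NT is the 2HG producing partner of a matched IDH1 knockdown line; 0% = DMSO-treated cells and -100% = media-only wells without cells; nearly all actives have a fitted effect of over 55% in size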
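HT-1080-NT fibrosarcoma cells (2HG-overproducing), 750 cells/well in RPMI with 5% FBS, dosed after 2 h and incubated 48 h at 37C. CellTiter-Glo luminescence normalized to DMSO and no-cell wells; concentration-response curves fitted and classed.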
MCF10A rerep: DNA re-replication induction in MCF 10a cells. MCF 10A DNA re-replication, Hoechst nuclear intensity, 48 h. Potency, µM (top dose mostly 46.1 µM), without a hit: top-dose activity, positive = re-replication, most hits filed as activators. actives 2.9% (n = 350,000). AID 624296; further: % of control where 0% means no effect; nearly all actives have a fitted effect of over 50% in size
HT1080 IDH1KD tx: HT-1080 IDH1 knockdown cell toxicity (counter line) | HT-1080 IDH1 knockdown viability, ATP luminescence, 48 h | AID 686971 | actives 2% (n = 360,000) | Potency, µM (series often up to 46.1 µM), without a hit: at the top dose activity, negative = toxicity, actives largely listed as cytotoxic;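 further: 0% = DMSO wells and -100% = cell-free medium wells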
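Using the IDH1-knockdown HT-1080 line run in the same batch and compound series as the NT line, viability after 48 h at 37 °C was determined by CellTiter-Glo luminescence and expressed as % activity.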
KB-V1 MDR tox: kills drug-selected multidrug resistant KB-V1 cells | Potency, µM (top dose mostly 46.1 µM), actives largely listed as cytotoxic | actives 3.4% (n = 400,000) | AID 1347076 | KB-V1 MDR cells viability, CellTiter-Glo, 72 h; further: on the % scale 0 is the no-effect control and ±100 the full control effect; nearly all actives have a fitted effect of over 60% in size
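Cytotoxicity toward P-gp-expressing KB-V1 cells was determined as loss of CellTiter-Glo luminescence after 72 h at 37 degrees C. Compounds were tested in quantitative HTS format across a concentration range, with curves fitted to normalized data.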
KB-3-1 tox: KB-3-1 parental cell cytotoxicity. KB-3-1 viability, CellTiter-Glo ATP luminescence, 72 h. actives 1.4% (n = 400,000). Potency, µM (doses to about 46.1 µM), usual class: cytotoxic; further: on the % scale 0 is the no-effect control and ±100 the full control effect; nearly all actives have a fitted effect of over 60% in size
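Cells are dispensed, compounds pinned in, plates held at 37 °C for 72 h, then CellTiter-Glo is added and luminescence read after 10 minutes. Cell line: parental KB-3-1 in phenol-red-free DMEM, 10% FBS.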
SW480 rerep: inducers of DNA re-replication in SW480 colon cancer cells. actives 1.8% (n = 340,000). SW480 DNA re-replication, Hoechst DNA content imaging, 48 h. AID 624297. Potency, µM (series often up to 46.1 µM), for inactives: at the highest dose re-replication activation, usual class: activators; further: % of control where 0% means no effect; nearly all actives have a fitted effect of over 55% in size
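SW480 cells exposed to compounds for 48 hr at 37 C, 5% CO2, then Hoechst-stained 40 min. Nuclear DNA content imaged by fluorescence scanning (405 nm excitation, 500-530 nm emission); re-replication scored as increased high-intensity nuclei.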
* = called active by the depositor; [ ] = another dose, or the depositor's remark. The call rests on the fitted dose curve; in most records, active means well fitted curve in the direction sought with a large enough effect; inconclusive means small, poorly fitted or top-dose-only effect, or another doubt; inactive means no such curve, though single readings can be large; an effect the other way counts as inactive or inconclusive. Potency means the concentration at half of the fitted maximal effect.

What do the screens show for `CN(CC1CCCN(CCc2ccc(Cl)cc2)C1)C(=O)c1ccoc1` (stereo not given)?
HT1080-NT tox: -3.4%; MCF10A rerep: 16.9%; HT1080 IDH1KD tx: 0.2%; KB-V1 MDR tox: inconclusive; KB-3-1 tox: inactive; SW480 rerep: -1.1%

Results for C[C@H](NC(=O)[C@H](Cc1ccccc1)NC(=O)c1cc2cc(Cl)ccc2n1C)C(=O)O ?
HT1080-NT tox: -16.2%; MCF10A rerep: 7.5%; HT1080 IDH1KD tx: -15.5%; KB-V1 MDR tox: inconclusive; KB-3-1 tox: inactive; SW480 rerep: -2.4%

How did Cn1nnnc1Sc1ncnc2scc(-c3ccccc3C(F)(F)F)c12 do in these assays?
MCF10A rerep: 79.4%; KB-V1 MDR tox: inconclusive; KB-3-1 tox: 16.4µM*; SW480 rerep: inconclusive

How did COCCNC(=O)c1cc2c(-c3ccc(Cl)cc3)nn(C)c2s1 do in these assays?
HT1080-NT tox: -25.6%; MCF10A rerep: 6.4%; HT1080 IDH1KD tx: -13.5%; KB-V1 MDR tox: inactive; KB-3-1 tox: inactive; SW480 rerep: 1.3%

Results for O=C(Nc1cccn(Cc2c(F)cccc2Cl)c1=O)NC1CCCCC1 ?
HT1080-NT tox: inconclusive; MCF10A rerep: 20.6µM*; HT1080 IDH1KD tx: inconclusive; KB-V1 MDR tox: inconclusive; KB-3-1 tox: 2.59µM*; SW480 rerep: 18.4µM*

How did O=C(CN1C(=O)NC2(CCCC2)C1=O)OCc1cccc(Br)c1 do in these assays?
HT1080-NT tox: 0.5%; MCF10A rerep: 31.2%; HT1080 IDH1KD tx: 0.0%; KB-V1 MDR tox: inactive; KB-3-1 tox: inactive; SW480 rerep: 2.4%

What do the screens show for `CN(C(=O)COC(=O)c1cccc(S(=O)(=O)N2CCCCC2)c1)C1CCS(=O)(=O)C1` (stereo not given)?
HT1080-NT tox: 0.2%; MCF10A rerep: -11.9%; HT1080 IDH1KD tx: 5.0%; KB-V1 MDR tox: inactive; KB-3-1 tox: inactive; SW480 rerep: -16.3%

How did COCCN(C(=S)Nc1ccc(OC)c(Cl)c1)C1CCN(C(C)C)CC1 do in these assays?
HT1080-NT tox: 9.4%; MCF10A rerep: -9.6%; HT1080 IDH1KD tx: 1.8%; KB-V1 MDR tox: inactive; KB-3-1 tox: inactive; SW480 rerep: -1.5%

Results for CCOC(=O)C1=C(C)NC(=O)NC1c1ccc(NC(C)=O)cc1 (stereo not given) ?
HT1080-NT tox: -9.3%; MCF10A rerep: -0.2%; HT1080 IDH1KD tx: -4.3%[9.24 µM]; KB-V1 MDR tox: inactive; KB-3-1 tox: inactive; SW480 rerep: 4.2%

How did CCN(CC(=O)NCc1ccc(Cl)cc1)C(=O)CN1C(=O)NC(C)(c2ccccc2)C1=O (stereo not given) do in these assays?
HT1080-NT tox: 4.6%; MCF10A rerep: -1.5%; HT1080 IDH1KD tx: 3.0%; KB-V1 MDR tox: inactive; KB-3-1 tox: inactive; SW480 rerep: 4.0%

Results for O=C(NC1CCCc2ccccc21)C1CCN(c2c3c(nc4ncnn24)CCC3)CC1 (stereo not given) ?
HT1080-NT tox: 2.4%; MCF10A rerep: -4.6%; HT1080 IDH1KD tx: -20.6%; KB-V1 MDR tox: 20.6µM*; KB-3-1 tox: inactive; SW480 rerep: 4.7%

What do the screens show for `O=C1NC[C@H](CCCCN2CCN(CCC3CCCCC3)C(=O)C2=O)N(CCc2ccc(O)cc2)C1=O`?
HT1080-NT tox: 23.1%; HT1080 IDH1KD tx: 14.6%; KB-V1 MDR tox: inconclusive; KB-3-1 tox: inconclusive

Results for O=C(NCCC1CCCCN1S(=O)(=O)c1cccs1)C(=O)Nc1cccc(F)c1 (stereo not given) ?
HT1080-NT tox: 1.9%; MCF10A rerep: inconclusive; HT1080 IDH1KD tx: -10.9%; KB-V1 MDR tox: 16.4µM*; KB-3-1 tox: inactive; SW480 rerep: -3.0%

Results for COc1ccc(NC(=S)Nc2cc(C)[nH]n2)cc1Cl ?
HT1080-NT tox: 20.5%; MCF10A rerep: 6.6%; HT1080 IDH1KD tx: 6.7%; KB-V1 MDR tox: inactive; KB-3-1 tox: inactive; SW480 rerep: -9.2%

Results for CC(=O)c1c(O)cc(O)c(C(C)=O)c1O ?
HT1080-NT tox: 13µM*; MCF10A rerep: 20.0%; HT1080 IDH1KD tx: 18.4µM*; KB-V1 MDR tox: inactive; KB-3-1 tox: inactive; SW480 rerep: inconclusive

How did NC(N)=N/N=C/c1ccc(Cl)c(Cl)c1 do in these assays?
HT1080-NT tox: inconclusive; MCF10A rerep: inconclusive; HT1080 IDH1KD tx: inconclusive; KB-V1 MDR tox: 20.6µM*; KB-3-1 tox: 16.4µM*; SW480 rerep: inconclusive

How did CCOC(=O)c1sc(Nc2nc3c(F)cccc3s2)cc1C do in these assays?
HT1080-NT tox: inconclusive; MCF10A rerep: 20.6µM*; HT1080 IDH1KD tx: -29.3%; KB-V1 MDR tox: inactive; KB-3-1 tox: inactive; SW480 rerep: inconclusive

How did c1ccc2c(c1)ncn2CCCOc1ccc2c(c1)CCC2 do in these assays?
HT1080-NT tox: inconclusive; MCF10A rerep: inconclusive; HT1080 IDH1KD tx: inconclusive; KB-V1 MDR tox: 11.6µM*; KB-3-1 tox: inconclusive; SW480 rerep: 26.2%

Results for CN1CCN(c2ccccc2NC(=O)COc2ccc(Br)cc2)CC1 ?
HT1080-NT tox: -0.8%; MCF10A rerep: inconclusive; HT1080 IDH1KD tx: 3.6%; KB-V1 MDR tox: 20.6µM*; KB-3-1 tox: inactive; SW480 rerep: -10.6%

Results for COc1ccc(-c2ccccc2[C@H]2[C@@H]3C=CC[C@@H](C)[C@@H]3C(=O)N2Cc2ccccc2)cc1 ?
HT1080-NT tox: inconclusive; MCF10A rerep: 23.1µM*; HT1080 IDH1KD tx: inconclusive; KB-V1 MDR tox: inactive; KB-3-1 tox: inactive; SW480 rerep: inconclusive

Results for COc1ccc(C(C(=O)NC2CCCC2)N(C(=O)c2snc(-c3ccc(F)cc3)c2N)c2ccc(F)cc2)cc1 (stereo not given) ?
HT1080-NT tox: inconclusive; MCF10A rerep: inconclusive; HT1080 IDH1KD tx: inconclusive; KB-V1 MDR tox: inconclusive; KB-3-1 tox: inconclusive; SW480 rerep: 16.4µM*

How did O=C(C1CC(=O)N(c2ccc(Cl)cc2)C1)N1CCC(c2nc3ccccc3[nH]2)CC1 (stereo not given) do in these assays?
HT1080-NT tox: -14.2%; MCF10A rerep: 2.2%; HT1080 IDH1KD tx: -16.1%; KB-V1 MDR tox: inactive; KB-3-1 tox: inactive; SW480 rerep: -2.0%

Results for COc1ccc(NC(=O)CSc2nc3sc(C)cc3c(=O)n2C)c(OC)c1 ?
HT1080-NT tox: inconclusive; MCF10A rerep: 3.2%; HT1080 IDH1KD tx: -12.6%; KB-V1 MDR tox: 8.2µM*; KB-3-1 tox: inactive; SW480 rerep: -1.6%

What do the screens show for `COc1cccc(C(=O)N2CCN(C(=O)c3cccc4ccccc34)CC2)c1OC`?
HT1080-NT tox: 6.0%; MCF10A rerep: -5.2%; HT1080 IDH1KD tx: 7.1%; KB-V1 MDR tox: inactive; KB-3-1 tox: inactive; SW480 rerep: -4.0%

What do the screens show for `N#Cc1ccccc1NC(=O)COC(=O)c1ccc2c(c1)OCO2`?
HT1080-NT tox: 1.7%; MCF10A rerep: -6.9%; HT1080 IDH1KD tx: 0.0%; KB-V1 MDR tox: inactive; KB-3-1 tox: inactive; SW480 rerep: -4.2%

What do the screens show for `COc1ccc(C(=O)/C=C/C(=O)N(CC(=O)NC2CCCCC2)Cc2ccccc2)c(O)c1`?
HT1080-NT tox: 3.66µM*; MCF10A rerep: inconclusive; HT1080 IDH1KD tx: 3.66µM*; KB-V1 MDR tox: inactive; KB-3-1 tox: inconclusive; SW480 rerep: 6.51µM*

What do the screens show for `O=C(CSc1nnc(-c2ccc3c(c2)OCO3)n1-c1ccccc1)c1ccc(Cl)cc1`?
HT1080-NT tox: -5.0%; MCF10A rerep: 11.6%; HT1080 IDH1KD tx: 11.5%; KB-V1 MDR tox: 16.4µM*; KB-3-1 tox: inactive; SW480 rerep: -1.0%
